Measurements taken from PubChem BioAssay AID1159580 (chemical genetic matrix, 2015).
Hit rate of the full screen: of about 5,500 compounds, about 2,000 (36%) were called active. Inconclusive results (about 18%) are left out. Rule as the data show it: active = normalized growth mostly below about 0.91 (no sharp cut-off); inconclusive = no clear call, values can overlap the other calls; inactive = mostly above about 0.92. Some of the results follow.

Assay: chemical genetic growth profiling, strain panel (AID 1159580);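 also: tested at 20 µM; growth read once vehicle control cultures reached saturation at 30 °C; 1 = growth at the plate median or of vehicle wells; lower values mean less growth of the strain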
Details: S. cerevisiae deletion strains, growth OD
[1] = locus YAL013W, strain DEP1, stronger effect = lower value
[2] = locus YGR078C, strain PAC10, stronger effect = lower value
[3] = locus YJR075W, strain HOC1, stronger effect = lower value
[4] = locus YMR307W, strain GAS1, stronger effect = lower value

Measured: normalized growth

CN1C[C@@H](CS(=O)(=O)N(C)C)C[C@@H]2c3cccc4c3c(cn4C)C[C@H]21
inactive: [1] 1 | locus YAL040C, strain CLN3, stronger effect = lower value 1.01 | locus YCL061C, strain MRC1 (second series), stronger effect = lower value 1 | locus YDR363W, strain ESC2, stronger effect = lower value 1.01 | locus YER002W, strain NOP16, stronger effect = lower value 1.01 | [2] 1.01 | [3] 1 | [4] 1.03 | locus YNL175C, strain NOP13, stronger effect = lower value 1.01 | locus YNL197C, strain WHI3, stronger effect = lower value 1.02 | locus YNL224C, strain SQS1, stronger effect = lower value 1.01 | locus YOR083W, strain WHI5 (second series), stronger effect = lower value 1.03

Cc1c(C)c(C)c(CO)c(C)c1C
inactive: [1] 0.988 | locus YBR229C, strain ROT2, stronger effect = lower value 1.01 | locus YDL101C, strain DUN1, stronger effect = lower value 1.01 | locus YDR150W, strain NUM1, stronger effect = lower value 0.981 | locus YEL061C, strain CIN8, stronger effect = lower value 0.996 | [2] 0.998 | locus YHR030C, strain SLT2, stronger effect = lower value 1.06 | locus YHR087W, strain rtc3, stronger effect = lower value 1.01 | locus YJL187C, strain SWE1, stronger effect = lower value 1 | locus YJR043C, strain POL32, stronger effect = lower value 1 | [3] 1.04 | locus YLR039C, strain RIC1, stronger effect = lower value 0.98 | locus YLR058C, strain SHM2 (second series), stronger effect = lower value 1.02 | locus YLR085C, strain ARP6, stronger effect = lower value 1.06 | locus YLR262C, strain YPT6, stronger effect = lower value 0.955 | locus YML094W, strain GIM5, stronger effect = lower value 0.996 | locus YMR219W, strain ESC1, stronger effect = lower value 1.01 | locus YMR263W, strain SAP30, stronger effect = lower value 0.993 | [4] 1.03 | locus YNL153C, strain GIM3, stronger effect = lower value 0.97 | locus YNL298W, strain CLA4 (second series), stronger effect = lower value 1.04 | locus YNL322C, strain KRE1, stronger effect = lower value 1.01 | locus YNR030W, strain Alg12, stronger effect = lower value 1 | locus YPL055C, strain LGE1, stronger effect = lower value 0.997 | locus YPL241C, strain CIN2, stronger effect = lower value 0.989 | locus YPR135W, strain CTF4, stronger effect = lower value 1
